This is a sample that favours compounds with a hit; in the whole collection about 6.2% have one here.
HT1080 IDH1KD tx – qHTS for induction of synthetic lethality in tumor cells producing 2HG: qHTS for the HT-1080-IDH1KD cell line | Potency, µM (highest dose often 46.1 µM), for inactives: at the highest dose activity, negative = toxicity, actives largely listed as cytotoxic | actives 2% (n = 360,000) | HT-1080 IDH1 knockdown viability, ATP luminescence, 48 h | AID 686971, 2013;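 note: 0% = DMSO wells and -100% = cell-free medium wells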
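HT-1080-IDH1KD cells (IDH1 knocked down), 750/well in RPMI with 5% FBS, treated with compound 48 h at 37 degrees C. Viability by CellTiter-Glo luminescence, normalised to DMSO and no-cell wells; concentration-response curves classed.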
ATXN2 expr inh – Primary qHTS for Inhibitors of ATXN expression | HEK-293 ATXN2-luciferase reporter, luminescence, 24 h | Potency, µM (doses to about 57 µM), for inactives: top-dose activity change, negative = inhibition, hits mostly inhibitors | actives 0.72% (n = 360,000) | AID 1745845, 2022; note: % is set by controls: 0 for no effect and ±100 for the full control effect; nearly all actives have a fitted effect of over 55% in size
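qHTS (up to 57 uM final) was run with 24 h compound exposure of reporter cells at 37 °C. Each well was multiplexed: SteadyGlo luminescence measured ATXN2-luciferase expression after a fluorogenic Gly-Phe-AFC viability readout (25 uM final).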
S2 tox – Viability Counterscreen for Primary qHTS for Inhibitors of ATXN expression; Potency, µM (highest dose often 56.7 µM), usual class: cytotoxic; actives 0.49% (n = 400,000); S2 cells (HEK-293 line with an ATXN2-luciferase reporter) viability, CellTiter-Fluor protease fluorescence, 24 h; AID 651635, 2014; note: nearly all actives have a fitted effect of over 40% in size
KB-3-1 cytotox – qHTS assay for MDR1-selective chemotherapeutics: Primary screen using the parental adenocarcinoma cell KB-3-1; Potency, µM (doses to about 46.1 µM), usual class: cytotoxic; KB-3-1 viability, CellTiter-Glo ATP luminescence, 72 h; actives 1.4% (n = 400,000); note: % is set by controls: 0 for no effect and ±100 for the full control effect; nearly all actives have a fitted effect of over 60% in size
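Here the drug-naive KB-3-1 line serves as comparator for MDR sub-line selectivity; cells received compound titrations, 72 h at 37 °C, then CellTiter-Glo readout.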
HT1080NT lethal – qHTS for induction of synthetic lethality in tumor cells producing 2HG: qHTS for the HT-1080-NT fibrosarcoma cell line; Potency, µM (series often up to 46.1 µM), for the others: at the highest dose activity, negative = less viability, actives largely listed as cytotoxic; actives 1.6% (n = 360,000); HT-1080-NT fibrosarcoma viability, CellTiter-Glo ATP luminescence, 48 h;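 note: NT is the 2HG producing partner of a matched IDH1 knockdown line; 0% = DMSO-treated cells and -100% = media-only wells without cells; nearly all actives have a fitted effect of over 55% in size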
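Toxicity toward the 2HG-producing NT line was scored as %Activity, normalised to DMSO and no-cell wells, from CellTiter-Glo luminescence after 48 hours' treatment.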
KB-V1 cytotox – qHTS assay for MDR1-selective chemotherapeutics: Primary screen using the drug-selected MDR subline cells KB-V1 | KB-V1 MDR cells viability, CellTiter-Glo, 72 h | Potency, µM (doses to about 46.1 µM), hits mostly cytotoxic | actives 3.4% (n = 400,000) | AID 1347076, 2019; note: % is set by controls: 0 for no effect and ±100 for the full control effect; nearly all actives have a fitted effect of over 60% in size
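Cytotoxicity via CellTiter-Glo luminescence after 72 h compound exposure at 37 degrees C. Cells: drug-selected KB-V1 line, DMEM phenol-red free plus 10% FBS. Compounds tested at multiple concentrations; normalized data fitted to concentration-effect curves.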
Active calls of the source: *; i = inactive; u = inconclusive; x = no result given; ! = repeats disagree; [ ] = dose if it differs, or a comment. Calls come from the whole dose curve; as a rule, active = well fitted curve in the direction sought with a large enough effect; inconclusive = small, poorly fitted or top-dose-only effect, or another doubt; inactive = no such curve, though single readings can be large; an effect the other way counts as inactive or inconclusive. Potency is the fitted concentration of half-maximal effect.

SMILES	HT1080 IDH1KD tx	ATXN2 expr inh	S2 tox	KB-3-1 cytotox	HT1080NT lethal	KB-V1 cytotox
O=C(CN1C(=O)c2ccccc2S1(=O)=O)N1CCN(c2ccccc2F)CC1	4.4%	-24.6%	u	i	1.3%	u
COc1ccc(CN(C)S(=O)(=O)c2nnc(NC(=O)C(C)C)s2)cc1OC	x	x	x	u	x	i
CCOC(=O)CSc1nc2ccccc2n1CC(=O)N1CCN(c2ccccc2)CC1	-11.4%	-1.9%	i	i	7.3%	7.31µM*
CN1CCN(CCCNC(=O)Cn2c(-c3cccs3)cc3ccccc32)CC1	x	-7.7%	i	i	x	i
Cc1ccc(C)c(-n2sc3ccc(F)cc3c2=O)c1	u	u	u	i	20.6µM*	i
COCCNCCCOc1ccc(Cl)cc1Br	u	x	i	i	u	i
CN1CCN(C(=S)SCC(=O)Nc2nc(-c3ccccc3)c(-c3ccccc3)o2)CC1	0.5%	-10.0%	u	u	-18.7%	20.6µM*
COc1ccc(NS(=O)(=O)c2cc(-c3cnc(C4CC4)o3)ccc2C)cc1	20.6µM*	x	u	13µM*	u	u
COc1ccccc1-c1csc2ncnc(Sc3nnnn3C)c12	x	-18.4%	i	u	x	i
COc1ccc(OC)c(NC(=O)c2ccc(S(=O)(=O)N3CCOCC3)cc2)c1	4.3%	-18.2%	i	i	14.6%	i
O=c1c2ccccc2ncn1-c1ccc(Cl)cc1Cl	18.6%	x	i	i	u	i
Cc1cc(N(C)C)cc(C)c1/C=C/c1cc[n+](C)c2ccccc12	x	x	x	4.61µM*	x	i
CNC(=O)c1ccc2c(c1)N=C(C)c1cc(C)ccc1S2	x	2.1%	i	18.4µM*	x	u
COc1ccc(-c2nnc(SC(C)C(=O)Nc3nccs3)n2-c2ccccc2)cc1OC (configuration not stated)	-0.1%	5.3%	u	i	3.9%	14.6µM*
c1ccc(Nc2nc(N3CCCC3)nc(N3CCOCC3)n2)cc1	x	-16.3%	i	i	x	i
O=C(NCCS(=O)(=O)NCCc1ccccc1)c1ccccc1	-4.2%	5.6%	i	i	-0.9%	16.4µM*
COC(c1ccc2c(c1)CN(C(=O)Cn1nc(C)c3ccccc3c1=O)CCO2)C1CCCCC1 (configuration not stated)	x	x	i	x	x	x
COc1ccc(OC)c(CNc2nc3ccccc3n2CCN2CCCCC2)c1	u	u	u	u	u	4.11µM*
O=C(N/C(=C/c1cccc([N+](=O)[O-])c1)C(=O)N1CCOCC1)c1ccccc1Br	-11.2%	0.9%	i	x	0.5%	x
COc1cccc(NS(=O)(=O)c2ccc3c(c2)CCCN3C(C)=O)c1	-8.3%	-1.4%	i	i	-15.1%	20.6µM*
CSc1ccc(CNCc2c(C(=O)O)c(C)n(Cc3ccc(F)cc3Cl)c2C)cc1	x	5.0%	u	i	x	i
CCc1n[nH]c(=S)n1/N=C/c1cccc2ccccc12	-6.3%	4.5%	i	6.51µM*	-4.3%	5.8µM*
CC(=O)N1CCN(S(=O)(=O)c2cccc(C(=O)OCc3cccc(F)c3)c2)CC1	0.0%	-13.6%	i	i	-5.5%	18.4µM*
COc1cc(-c2cc(NC=O)c3ncc(-c4ccc(C(C)=O)cc4)n3c2)ccc1O	18.4µM*	-4.9%	i	u	u	i
CC(C)c1nn2c(=O)cc(COC(=O)COc3ccccc3F)nc2s1	x	6.0%	i	i	x	i
SMILES	HT1080 IDH1KD tx	ATXN2 expr inh	S2 tox	KB-3-1 cytotox	HT1080NT lethal	KB-V1 cytotox
C[n+]1ccc(/C=C/c2ccc(C=S)cc2)c2ccccc21	x	x	x	u	x	i
Cc1cccnc1-c1cccc2c1OC(CNC(=O)Cc1c(C)noc1C)C2 (configuration not stated)	x	x	i	x	x	x
COc1ccc([C@H]2CC(=O)C=C(c3cc(C)ccc3OC)C2)cc1	u	-23.2%	u	20.6µM*	u	5.8µM*
COc1ccc(-c2ccnc(-n3ncc(C(=O)NC(C)(C)CO)c3C3CC3)n2)cc1F	x	x	i	x	x	x
CC(C)C(=O)N1CCN(c2ccc(NC(=O)c3ccc([N+](=O)[O-])o3)cc2)CC1	7.31µM*	15.0%	i	u	11.6µM*	u
CCOC(=O)c1sc(NC(=O)Nc2ccccc2)cc1C	u	125.9%	u	u	u	u
